Compound activity as filed in PubChem.
Rows were chosen to be rich in hits. Some 32% of all compounds tested hit in one or more screens of this group.
CYP2C19 inh: blockers of cytochrome P450 2C19 activity – biochemical, luminescence, ADME assay, primary screen | P33261 | CYP2C19 Supersomes, luciferin-H EGE luminescence, 30 min | inhibition, % at 5 µM | 21% of 96,000 active;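 active = CYP2C19 inhibition above a set limit at 5 µM in the primary screen, cut at about 50% in these data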;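 note: plate controls were negative control wells for no effect and 2.5 mM tranylcypromine positive control for full effect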
Target sequence (P33261 whole entry, looked up): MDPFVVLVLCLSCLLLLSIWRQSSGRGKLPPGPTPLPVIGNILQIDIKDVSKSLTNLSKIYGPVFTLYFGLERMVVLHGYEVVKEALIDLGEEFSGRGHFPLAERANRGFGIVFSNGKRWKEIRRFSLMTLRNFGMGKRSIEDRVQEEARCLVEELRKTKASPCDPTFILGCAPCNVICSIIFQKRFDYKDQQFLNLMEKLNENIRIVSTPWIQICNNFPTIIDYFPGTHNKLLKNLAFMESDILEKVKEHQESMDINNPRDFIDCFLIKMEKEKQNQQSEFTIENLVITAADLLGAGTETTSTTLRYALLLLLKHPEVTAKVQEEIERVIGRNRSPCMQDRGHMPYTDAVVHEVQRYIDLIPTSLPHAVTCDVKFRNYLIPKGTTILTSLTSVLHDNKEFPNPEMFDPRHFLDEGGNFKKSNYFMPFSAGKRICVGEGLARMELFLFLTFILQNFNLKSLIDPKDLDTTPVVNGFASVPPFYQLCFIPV
CYP2C9 inhib: blockers of cytochrome P450 2C9 activity – biochemical, luminescence, ADME assay, primary screen; P11712; CYP2C9 Supersomes, luciferin-H conversion; inhibition, % at 5 µM; 20% of 96,000 active; AID 777, 2007;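 active = blocking of liver enzyme CYP2C9 beyond about 50% at 5 µM, limit read from the data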
PostGolgi ctrl: growth inhibition of yeast control strain, primary screen, counter-screen for post-Golgi transport modulator project; efflux-deficient yeast background strain, growth absorbance A615, 16 h; inhibition, % at 10 µM; 5% of 98,000 active
CYP2C9 activ: human CYP2C9 activators, primary screen, biochemical, luminescence; Cytochrome P450 2C9 (Homo sapiens), P11712; 1.4% of 96,000 active; recombinant CYP2C9, luciferin-H conversion; stronger effect = higher value; factor 1 = untreated enzyme, 0 = blocked; activation factor at 5 µM;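 active = activation factor of 2 or more for CYP2C9 at a 5 µM dose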;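 note: 0 = sulfaphenazole-blocked wells and 1 = vehicle-only wells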
PostGolgi yeast: phenotypic screen on post-Golgi transport, primary screen. inhibition, % at 10 µM. 0.9% of 98,000 active. AID 739, 2007. post-Golgi transport phenotypic cell assay;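 note: yeast cells grown in 1536-well plates; yeast grown about 18 h at 30C before absorbance read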
CYP2C19 act: human CYP2C19 activators, primary screen, biochemical, luminescence; Cytochrome P450 2C19 (Homo sapiens), P33261; recombinant CYP2C19, luciferin-H EGE luminescence; stronger effect = higher value; 0 = fully inhibited enzyme, 1 = untreated enzyme; activation factor at 5 µM; 96,000 tested, under 10 active;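 active = activation factor of at least 2 at 5 µM in the primary screen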;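 note: 0 = wells with 2.5 mM tranylcypromine and 1 = vehicle-only wells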
* = called active by the depositor; . = no result shown. Cut-off read from the data, not from the text of the source, unless noted: active = inhibition above about 30%; inactive = the rest.

SMILES | CYP2C19 inh | CYP2C9 inhib | PostGolgi ctrl | CYP2C9 activ | PostGolgi yeast | CYP2C19 act
O=C(C1CCCN(S(=O)(=O)c2cccc3nonc23)C1)N1CCC(Cc2ccccc2)CC1 (centres undefined) | 50.9* | -78.9 | 24.1 | 1.8 | -3.4 | 0.5
Cc1ccc(-c2nc3cnccn3c2Nc2c(C)cccc2C)o1 | 99.2* | 63.2* | 9.8 | 0.4 | -6.6 | 0
COc1cc(OC)c(C2SCCN2S(=O)(=O)c2ccc(F)cc2)cc1OC (centres undefined) | 60.4* | 31.5 | 7.3 | 0.7 | 1.3 | 0.4
COC(=O)c1[nH]c2ccc(F)cc2c1NC(=O)Nc1ccc(OC)cc1 | 11.1 | 2.6 | -3.0 | 1 | 8.2 | 0.9
CC(C)OC(=O)c1c(NC(=O)c2cccs2)sc2c1CCCC2 | -3.6 | 73.9* | 16.6 | 0.3 | 1.5 | 1
O=C1CC(N(O)c2ccccc2)C(=O)N1c1cc(Cl)cc(Cl)c1 (centres undefined) | 23.3 | -51.4 | 18.0 | 1.5 | 1.3 | 0.8
O=C(Nc1ccc2snnc2c1)N1CCSCC1 | 48.5 | 14.5 | . | 0.9 | . | 0.5
COc1ccc(NC(=O)CN(C)S(=O)(=O)c2ccc(Cl)cc2)cc1Cl | 6.0 | 6.0 | 7.8 | 0.9 | -5.9 | 0.9
Cc1ccccc1CSc1nc2c(c(=O)[nH]1)CCCC2 | 6.8 | 60.0* | 15.1 | 0.4 | 19.6 | 0.9
Cc1ccc(O)c(C(=O)c2cnn(C(=O)Cc3csc(C)n3)c2)c1 | 28.5 | 77.3* | -5.4 | 0.2 | 0.9 | 0.7
Cc1ccccc1NS(=O)(=O)c1ccc2[nH]cc(C(=O)NCCCN3CCOCC3)c(=O)c2c1 | 0.4 | 37.9 | 5.5 | 0.6 | 12.8 | 1
CCOc1cc(Br)ccc1S(=O)(=O)NCc1ccccc1 | 71.4* | -45.4 | 1.8 | 1.5 | -2.2 | 0.3
Cc1ccc(NC(=O)CSC2=C(C#N)C(c3ccco3)CC(=O)N2)cc1 (centres undefined) | 81.4* | 49.9 | 2.2 | 0.5 | -0.3 | 0.2
CC(c1ccccc1)N1C(=O)c2ccc(C(=O)NCc3ccco3)cc2C1=O (centres undefined) | . | . | 23.2 | . | -0.3 | .
CCOc1ccc2c(C)c(C(=O)O)oc2c1OCC | -6.1 | -13.9 | 15.3 | 1.1 | 0.3 | 1.1
CCOc1ccccc1Nc1nc(-c2sc(NC(=O)c3ccco3)nc2C)cs1 | 3.8 | 58.6* | 10.2 | 0.4 | 3.8 | 1
COc1ccc(CCNc2oc(COc3ccccc3Cl)nc2C#N)cc1OC | . | . | 27.8 | . | 3.0 | .
N/C(=N\OC(=O)C(c1ccccc1)c1ccccc1)c1cccnc1 | 19.0 | 51.1* | 39.5* | 0.5 | -2.5 | 0.8
Cc1sc2nc(C)n(/N=C/c3ccccc3)c(=O)c2c1C | 76.6* | -3.4 | 1.9 | 1 | 13.5 | 0.2
COc1ccc2c(Cl)c(-c3nnc4n3CCCCC4)sc2c1 | 38.6 | -8.7 | 17.5 | 1.1 | -3.2 | 0.6
COC(=O)c1ccc(C2Nc3ccc(/C(C)=N/NC(=O)C(OC)c4ccccc4)cc3C3C=CCC32)cc1 (centres undefined) | 23.8 | 33.8 | -2.5 | 0.7 | 6.9 | 0.8
CN=C(Nc1ccc(C(=O)OC)cc1)SC1CC(=O)N(c2ccccc2F)C1=O (centres undefined) | 16.5 | 48.6 | 3.0 | 0.5 | -4.3 | 0.8
CCOc1ccc(OCC(=O)Nc2ccc(S(=O)(=O)Nc3cc(C)nc(C)n3)cc2)cc1 | -5.2 | -0.8 | -0.6 | 1 | 2.6 | 1.1
CCOC(=O)C(C)Oc1ccc2c(CC)cc(=O)oc2c1C (centres undefined) | 35.4 | 60.3* | 11.6 | 0.4 | -1.6 | 0.6
CCCN(Cc1ccccc1)C(=O)Nc1ccc2c(c1)nnn2C | 33.5 | 35.6 | 5.4 | 0.6 | -4.6 | 0.7
Cc1oc2c(c1C(=O)c1ccc(Cl)cc1)C(=O)C(=O)c1ccccc1-2 | 28.0 | 22.2 | 58.4* | 0.8 | 45.0* | 0.7
